Measured values as given in PubChem BioAssay (Tox21).
Results filed as inconclusive are left out. Values without a mark were called inactive. Calls come from the whole dose curve.

The molecules below were run against Progesterone receptor (Homo sapiens) (UniProt P06401) (assay: qHTS assay to identify small molecule agonists of the progesterone receptor (PR) signaling pathway (AID 1346784; note: nearly all actives have a fitted effect of over 30% in size)). Conditions: PR-UAS-bla HEK293T, beta-lactamase FRET ratio, 16 h; series mostly up to 92.4 µM; activation: at the top concentration.
Progesterone receptor (Homo sapiens), sequence (P06401 whole entry, looked up): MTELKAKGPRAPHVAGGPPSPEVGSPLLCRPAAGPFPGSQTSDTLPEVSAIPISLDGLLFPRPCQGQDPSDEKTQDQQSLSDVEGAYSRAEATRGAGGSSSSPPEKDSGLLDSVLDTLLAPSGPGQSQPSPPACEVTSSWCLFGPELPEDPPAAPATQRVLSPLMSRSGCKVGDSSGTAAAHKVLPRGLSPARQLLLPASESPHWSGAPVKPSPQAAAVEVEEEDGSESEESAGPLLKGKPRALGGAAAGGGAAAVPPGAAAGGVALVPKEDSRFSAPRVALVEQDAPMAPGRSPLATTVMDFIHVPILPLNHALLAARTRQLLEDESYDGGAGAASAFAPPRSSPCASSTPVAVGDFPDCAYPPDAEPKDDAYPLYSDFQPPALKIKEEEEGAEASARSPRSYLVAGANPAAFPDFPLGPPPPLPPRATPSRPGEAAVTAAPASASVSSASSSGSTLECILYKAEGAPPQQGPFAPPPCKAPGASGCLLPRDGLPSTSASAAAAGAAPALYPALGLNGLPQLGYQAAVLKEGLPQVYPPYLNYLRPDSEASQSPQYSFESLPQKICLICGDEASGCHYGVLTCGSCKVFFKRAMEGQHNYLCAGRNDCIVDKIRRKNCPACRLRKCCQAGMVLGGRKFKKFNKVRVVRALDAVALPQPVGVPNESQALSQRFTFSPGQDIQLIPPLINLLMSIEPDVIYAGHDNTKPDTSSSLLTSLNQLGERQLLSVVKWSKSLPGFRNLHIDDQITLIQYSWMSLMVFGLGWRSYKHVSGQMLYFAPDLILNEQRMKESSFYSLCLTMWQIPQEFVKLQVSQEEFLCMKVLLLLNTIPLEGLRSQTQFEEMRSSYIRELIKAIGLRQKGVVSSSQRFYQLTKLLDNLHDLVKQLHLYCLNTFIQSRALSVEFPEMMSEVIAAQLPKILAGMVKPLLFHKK
From the text: U.S. Tox21 Program National Center for Advancing Translational Sciences [NCATS] NIH Chemical Genomics Center [NCGC] U.S. Environmental Protection Agency [EPA] National Institutes of Environmental Health Sciences [NIEHS] National Toxicology Program [NTP] U.S. Food and Drug Administration [FDA] […] Endocrine disrupting chemicals (EDCs) and their interactions with steroid hormone receptors like PR causes disruption of normal endocrine function. To identify the compounds that activate PR signaling, a PR-UAS-bla GripTite cell line i.e. PR-UAS-bla HEK 293T (Invitrogen, Carlsbad, CA, USA) containing a beta-lactamase reporter gene under the control of an Upstream Activator Sequence (UAS) was used to screen Tox21 10K compound library.
Tox21 Assay Protocol Summary: PR-UAS-bla HEK 293T cells were dispensed at 3,000 cells/5 uL of assay medium containing 2% charcoal stripped FBS per well into black wall/clear-bottom 1536-well plates using a Multidrop Combi (ThermoFisher Scientific, Waltham, MA) dispenser. After the assay plates were incubated at a 37C and 5% CO2 for 6hr, 23 nL of compounds dissolved in DMSO, positive controls or DMSO only was transferred to the assay plate by a Pintool station (Kalypsys, San Diego, CA). The plates were incubated at 37C and 5% CO2 for 16hr. Then 1 uL of LiveBLAzer B/G FRET substrate was added using a BioRAPTR FRD (Flying Reagent Dispenser, Aurora Discovery, San Diego, CA). After the plates were incubated at room temperature for 2 hours, fluorescence intensity was measured by an Envision plate reader (PerkinElmer, Shelton, CT).
% is set by controls: 0 for no effect and ±100 for the full control effect.

**Q.** For NCCCN(CCO)CCO, which “activation” value is on record?
**A.** -0.0216%

**Q.** With C=Cc1c(C)c2cc3[nH]c(cc4nc(cc5nc(cc1[nH]2)C(C)=C5CCC(=O)O)C(CCC(=O)O)=C4C)c(C)c3C=C as the molecule, how does the “activation” value read?
**A.** 2.81% [at 42.5 µM]

**Q.** With N#CCCNCCC#N as the molecule, how does the “activation” value read?
**A.** -1.09%

**Q.** With CCCC(C)C as the molecule, how does the “activation” value read?
**A.** 7.77%

**Q.** For CC1=CCC(C(C)C)C=C1 (stereo not given), which “activation” value is on record?
**A.** -0.486%

**Q.** Cc1occc1S was tested. Which “activation” value did it give?
**A.** 0.877%

**Q.** With CC(Cc1cccc(C(F)(F)F)c1)NCCOC(=O)c1ccccc1 (stereo not given) as the molecule, how does the “activation” value read?
**A.** 1.15% [at 42.5 µM]

**Q.** CC(C)(C)c1cc(CCC(=O)OCC(COC(=O)CCc2cc(C(C)(C)C)c(O)c(C(C)(C)C)c2)(COC(=O)CCc2cc(C(C)(C)C)c(O)c(C(C)(C)C)c2)COC(=O)CCc2cc(C(C)(C)C)c(O)c(C(C)(C)C)c2)cc(C(C)(C)C)c1O was tested. Which “activation” value did it give?
**A.** -0.295% [at 42.5 µM]

**Q.** For CCCCCCCCCCCCCCCCCBr, which activation is on record?
**A.** -0.0997% [at 19 µM]

**Q.** How did the “activation” value turn out when CCCCOCCOCCOCCOCCO was run?
**A.** -1.14%

**Q.** How did the “activation” value turn out when COC(Cc1ccccc1)OC was run?
**A.** 0.65%

**Q.** For CCC(=O)OC(C)(C)C1CC=C(C)CC1 (stereo not given), which “activation” value is on record?
**A.** 2.25%

**Q.** Which “activation” value does the source give for COc1ccc2[nH]c(S(=O)Cc3ncc(C)c(OC)c3C)nc2n1 (stereo not given) here?
**A.** -1.27% [at 42.5 µM]

**Q.** For O=C(NN1CCCC1)NS(=O)(=O)c1ccc(Cl)cc1, which “activation” value is on record?
**A.** 0.398% [at 42.5 µM]

**Q.** How did the “activation” value turn out when CC(C)(Oc1ccc(Cl)cc1)C(=O)OCCCOC(=O)C(C)(C)Oc1ccc(Cl)cc1 was run?
**A.** 4.01% [at 42.5 µM]

**Q.** With CC(=O)CC(=O)c1ccccc1 as the molecule, how does the “activation” value read?
**A.** -0.574%

**Q.** With CC(C)(C)c1ccc(OCC2CO2)cc1 (stereo not given) as the molecule, how does the “activation” value read?
**A.** -2.72%

**Q.** For CC(C(=O)O)c1ccc(C(=O)c2ccccc2)s1 (stereo not given), which “activation” value is on record?
**A.** -2.43% [at 42.5 µM]

**Q.** Which “activation” value does the source give for CCN(CC)CCNC(C(=O)OCCC(C)C)c1ccccc1 (stereo not given) here?
**A.** -3.11% [at 42.5 µM]

**Q.** Which “activation” value does the source give for CC(=O)c1c(C)c([N+](=O)[O-])c(C(C)(C)C)c([N+](=O)[O-])c1C here?
**A.** 4.85%

**Q.** O=C(O)[C@@H]1[C@H]2C[C@H]3c4[nH]c5ccccc5c4CCN3C[C@@H]2CC[C@@H]1O was tested. Which “activation” value did it give?
**A.** 0.0445% [at 42.5 µM]

**Q.** With CN1CCC(=C2c3ccccc3C=Cc3ccccc32)CC1 as the molecule, how does the “activation” value read?
**A.** -4.05% [at 42.5 µM]

**Q.** How did the “activation” value turn out when CC[C@]12CCCN3CCc4c(n(c5ccccc45)C(=O)C1)[C@@H]32 was run?
**A.** -2.84% [at 42.5 µM]

**Q.** Which “activation” value does the source give for COC(=O)CSc1cc(N=c2sc(=O)n3n2CCCC3)c(F)cc1Cl here?
**A.** -3.28%

**Q.** How did the “activation” value turn out when COc1ccc(C(C)=O)cc1 was run?
**A.** -0.834%

**Q.** CC(=O)N(CC(=O)N(C)C)c1ccccc1 was tested. Which “activation” value did it give?
**A.** 2.1% [at 42.5 µM]

**Q.** COc1ccc(OC)c(OC)c1 was tested. Which “activation” value did it give?
**A.** -0.943%

**Q.** For CCCCCCCCCC(=O)OCC, which “activation” value is on record?
**A.** -1.3%

**Q.** CC(=O)NCCCS(=O)(=O)O was tested. Which “activation” value did it give?
**A.** -3.23% [at 42.5 µM]

**Q.** With CCOC(=O)CC(C)C as the molecule, how does the “activation” value read?
**A.** -0.907%

**Q.** Which “activation” value does the source give for CCCCC(CC)(CO)CO here?
**A.** 0.466%

**Q.** With CCc1nn(C2CCCCC2)c2cc(C3(C#N)CCC(C(=O)O)CC3)ccc12 (stereo not given) as the molecule, how does the “activation” value read?
**A.** 4.06%

**Q.** With C=C(C)C(=O)OCCOc1ccccc1 as the molecule, how does the “activation” value read?
**A.** 1.84%

**Q.** For C=CC(=O)OCCOC(=O)CCC(=O)O, which “activation” value is on record?
**A.** 7.14%

**Q.** With Nc1cnn([C@@H]2O[C@H](CO)[C@@H](O)[C@H]2O)c(=O)n1 as the molecule, how does the “activation” value read?
**A.** -1.47%

**Q.** For O=C(O)Cc1sc(-c2ccccc2)nc1-c1ccc(Cl)cc1, which “activation” value is on record?
**A.** -0.959% [at 42.5 µM]

**Q.** Which “activation” value does the source give for O=S(=O)(O)c1ccc(O)c2ncccc12 here?
**A.** -4.28%

**Q.** Which “activation” value does the source give for CCCC[C@H]1CN(CC2CCOCC2)C(=O)OC12CCN(C1(C)CCN(C(=O)c3c(C)ncnc3C)CC1)CC2 here?
**A.** 0.203%

**Q.** Which “activation” value does the source give for CCCc1ccccc1 here?
**A.** 0.661%

**Q.** For CCOC(=O)[C@H](CCc1ccccc1)N[C@H]1CCc2ccccc2N(CC(=O)O)C1=O, which “activation” value is on record?
**A.** 7.84% [at 42.5 µM]
